High-throughput results from PubChem BioAssay.
Only some compounds are listed: those with a hit (about 3.2% of all), similar ones and a draw of the others.
BRCA1 expr act: activators of BRCA1 expression; 380,000 tested, 1.1% active; Potency, µM (titrated, usually from 46.1 µM), inactives show at the top dose activation, usual class: activators; MCF7-BRCA1-FFLuc reporter, luminescence, 48 h; response scale: scaled: vehicle 0%, 10 µM genistein 100%; note: potency is the fitted concentration of half-maximal effect; nearly all actives have a fitted effect of over 80% in size
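MCF7-BRCA1-FFLuc cells, 2000/well in phenol-red-free MEM, attached 2 h then treated 48 h at 37 C. Luciferase luminescence read 15 min after reagent; normalized to genistein maximum activation (10microM) and DMSO, concentration-response fitted.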
Nrf2 block: blocks Nrf2 signaling. A549 ARE-Fluc reporter, luciferase luminescence, 18-24 h. Potency, µM (titrated, usually from 46 µM), without a hit: at the highest dose activity change, negative = inhibition, hits mostly inhibitors. 360,000 tested, 2.1% active; note: potency is the fitted concentration of half-maximal effect; % is set by controls: 0 for no effect and ±100 for the full control effect; nearly all actives have a fitted effect of over 60% in size
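A549 ARE_Fluc cells, 5000/well, 5% FBS OPTI-MEM; compounds in dose-response, 18-24 h at 37 °C/5% CO2; CellTiter-Fluor viability read (Ex 405/Em 525), then BugLite luciferase luminescence = Nrf2 activity.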
A549 tox: counter-screen for Nrf2 inhibitors: cytotoxicity in A549 cells; A549 ARE-Fluc cells, CellTiter-Fluor viability, 18-24 h; AID 504648; 390,000 tested, 0.16% active; Potency, µM (titrated, usually from 46 µM), without a hit: at the highest dose activity change, negative = cytotoxicity, actives largely listed as inhibitors; note: potency is the fitted concentration of half-maximal effect; % is set by controls: 0 for no effect and ±100 for the full control effect
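Cytotoxicity counterscreen: CellTiter-Fluor fluorescence was measured in A549 ARE_Fluc cells after 18-24 h of compound exposure in a concentration series. The subsequent BugLite luminescent read reports ARE-luciferase activity.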
p53 reactivation: restores transcriptional activity of mutant p53. H1299 p53-A138V BP100-luciferase reporter, luminescence, 24 h. Potency, µM (highest dose often 92.2 µM), for inactives: top-dose activity change, positive = activation, usual class: activators. 320,000 tested, 0.063% active. AID 504706; note: potency is the fitted concentration of half-maximal effect; % of control where 0% means no effect; nearly all actives have a fitted effect of over 45% in size
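H1299 (p53-null), stable ts p53-A138V + BP100-Luc; 1000 cells/well, Opti-MEM/10% FBS; cpd 4 pt, 1:5; 24 h, 37 deg C, 5% CO2; detection reagent 10 min RT; luminescence.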
IL-2 act: IL-2 activation; IL-2 activation reporter assay, cell-based qHTS; stimulated with anti-CD3/CD4/CD28 beads; in transgenic mouse T cells; activation, % (series mostly up to about 46 µM); 360,000 tested, 0.065% active; AID 652025; in the data active = activation above about 50%; inconclusive = mostly about 30% to 49%; note: 0% is about no effect
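Screening format: compound pinned onto unstimulated transgenic mouse T cells, 60 min incubation, then anti-CD3/anti-CD4/anti-CD28 bead stimulation for 18 hours at 37 degrees C, followed by EGFP and DsRed detection.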
Nrf2 activator: Nrf2 pathway activation | Potency, µM (highest dose often 46.1 µM), without a hit: top-dose activation, usual class: activators | AREc32 ARE-luciferase reporter (MCF7-derived line), luminescence, 24 h | 410,000 tested, 0.31% active; note: potency is the fitted concentration of half-maximal effect; % of control where 0% means no effect; nearly all actives have a fitted effect of over 65% in size
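Reporter line AREc32 (ARE-Fluc), seeded overnight in OPTI-MEM with 5% FBS; compound pin-transferred, 24 hr at 37 deg C, 5% CO2; luminescent read-out.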
* marks the source's active call; other numbers are inactive results; ? = inconclusive; / = not tested or not shown; [ ] = remark or other dose. Unless noted, calls come from the whole dose curve; as a rule, active = well fitted curve in the direction sought with a large enough effect; inconclusive = small, poorly fitted or top-dose-only effect, or another doubt; inactive = no such curve, though single readings can be large; an effect the other way counts as inactive or inconclusive.

SMILES | BRCA1 expr act | Nrf2 block | A549 tox | p53 reactivation | IL-2 act | Nrf2 activator
COc1ccc(C(=O)N(Cc2ccco2)Cc2ccco2)c(O)c1 | / | 12% | 7% | / | / | /
Cc1ccc(C(=O)CSc2ncnc3ccccc23)o1 | 83% | ? | -3% | 24% | -3 | 13µM*
CC1=C(C(N)=O)C(c2cccs2)n2nc(-c3cccc(Cl)c3)nc2N1 (centres undefined) | -37% | 13µM* | 0% | 1% | -2 | 18%
Cc1cc(O)cc2c1O[C@](C)(CCC(=O)O)CC2 | 0% | / | / | / | / | /
CCOC(=O)C1CCC(CN(Cc2cccc(Br)c2)S(=O)(=O)c2ccc(Cl)cc2)CC1 (centres undefined) | / | / | 2% | / | / | 0%
COc1ccccc1NS(=O)(=O)c1ccc(C(=O)N2CCCC(C(F)(F)F)C2)cc1 (centres undefined) | -9% | 23µM* | -8% | -7% | 1 | 0%
COc1ccccc1N1CCN(S(=O)(=O)c2cc(-c3cc(C)no3)ccc2C)CC1 | / | ? | 0% | / | / | 0%
COC(=O)c1ccccc1NC(=O)c1oc2ccc3c(c2c1C)C(=O)CC(C)(C)O3 | 3% | 14% | 2% | / | / | 1%
O=C(C[n+]1c(Cl)ccc2ccccc21)c1ccc2ccccc2c1 | 1% | / | / | / | / | /
COc1ccccc1-c1ccc(Nc2cccc(C(C)=O)c2)nn1 | 71% | -21% | -8% | ? | -1 | 3%
O=C(O)/C=C/C(=O)Nc1ccc2c(c1)C(=O)c1ccccc1C2=O | 11µM* | 25% | ? | 18% | 1 | 6%
COc1ccc(N=c2cc(-c3ccc(OC)cc3)oc3ccccc23)cc1 | -21% | 16µM* | ? | 1% | -6 | 7%
CSc1nc2nc(C(F)(F)F)cc(-c3ccccc3)n2n1 | -32% | 1% | -4% | -3% | -1 | 14µM*
Cc1nc(Nc2nc(CSc3nc4ccccc4[nH]3)cc(=O)[nH]2)nc2ccccc12 | -96% | 22% | ? | ? | -6 | 4%
O=C(C1CCN(S(=O)(=O)c2ccccc2)CC1)N1CCc2ccccc21 | 0% | -7% | 4% | 7% | 3 | -1%
CC(=O)Oc1ccc(-c2ccc(C(=O)Nc3cccc(S(=O)(=O)N4CCOCC4)c3)cc2)cc1 | -63% | 13µM* | ? | -4% | 2 | -1%
Cc1ccc(NC(=O)c2ccc3c(=O)n4nc(Nc5ccccc5C)sc4nc3c2)cc1C | 6% | ? | ? | / | / | 1%
CCCNC(=O)c1ccc(Cn2cc(-c3ccc(OC)cc3)nc2C(C)N)cc1 (centres undefined) | 11µM* | ? | -7% | 18% | 1 | 6%
CCCc1nnc(NC(=O)c2nc(SCC)ncc2Cl)s1 | / | -15% | 1% | / | / | 1%
CC(=O)Nc1cc(O)c2nonc2c1O | -61% | 21µM* | 6.5µM* | / | / | /
O=C(Nc1ncccc1Cl)c1ccc2c(c1)OCCO2 | 8.9µM* | ? | -20% | 15% | 0 | 3%
O=C(C1CCN(S(=O)(=O)c2ccc3c(c2)OCCO3)CC1)N1CCc2ccccc21 | -5% | 15µM* | 0% | -1% | -3 | 0%
CCS(=O)(=O)c1nc(S(=O)(=O)c2ccc(C)cc2)c(NCc2ccccc2Cl)s1 | / | -2% | 9% | / | / | 0%
CCCCN(C)C(=O)c1oc2ccc(S(=O)(=O)N3CCCCCC3)cc2c1C | -93% | 16µM* | -13% | 16% | -5 | 3%
O=C(N/N=C/C(Br)=C/c1ccccc1)c1ccncc1 | -77% | -20% | -8% | -11% | -1 | ?
SMILES | BRCA1 expr act | Nrf2 block | A549 tox | p53 reactivation | IL-2 act | Nrf2 activator
S=C(NCc1ccco1)Nc1ccc(Cl)cc1Cl | 7.9µM* | -13% | 11% | ? | 0 | 10%
O=C(Nc1ccc(S(=O)(=O)NCc2ccco2)cc1)c1ccncc1 | -20% | 13µM* | -4% | -3% | -3 | 7%
CCC(=O)N1CCc2cc(S(=O)(=O)CCC(=O)N3CCN(c4cccc(C)c4)C(C)C3)ccc21 (centres undefined) | -31% | 21µM* | 6% | / | / | 3%
Cc1noc(C)c1-c1ccc2ncnc(NCc3ccc4c(c3)OCO4)c2c1 | / | -19% | 4% | / | / | /
COc1ccc(CNC(=O)c2ccc(-c3nc(CSc4ccccc4)c(C)o3)cc2)cc1OC | / | 20% | -1% | / | / | -1%
O=C(CCCN1C(=O)/C(=C/c2ccccc2Cl)SC1=S)NNC(=O)c1ccncc1 | 0% | 26µM* | -31% | -6% | 7 | -1%
CCCCN(CC)C(=O)C1CCCN(c2ncnc3onc(C)c23)C1 (centres undefined) | / | ? | -11% | / | / | 0%
CCOc1ccc(CNC(=O)Nc2ccc3c(c2)N(C)C(=O)c2ccccc2S3)cc1 | / | ? | 4% | / | / | -1%
CC1CCN(C(=O)Cn2cc(SCC(=O)NCc3ccccc3Cl)c3ccccc32)CC1 | / | -31% | -22% | / | / | 0%
O=C(Cc1ccccc1)Nc1ccc(NC(=O)c2ccccc2)nc1 | 13µM* | ? | -5% | 14% | -1 | 9%
Cc1nn(C(=O)c2cccc(F)c2)c(C)c1S(=O)(=O)N1CCOCC1 | 1% | / | 1% | / | / | 0%
O=C(CNC(=O)c1ccc([N+](=O)[O-])cc1)OC(C(=O)Nc1cc(C(F)(F)F)ccc1Cl)c1ccccc1 (centres undefined) | / | -13% | 3% | / | / | /
COCc1cc(C)nc2sc(C(=O)Nc3cc(C)ccc3F)c(N)c12 | / | 3% | -3% | / | / | 6%
CCOc1cc(/C=C/C(=O)c2ccc3c(c2)OCCO3)ccc1OCC(=O)N(C)C | -63% | -17% | 2% | -20% | 1 | 11µM*
CCOC(=O)Cn1c(=O)n(C2CCCCC2)c2nc(-c3ccc(OCC)cc3)nc(C(N)=O)c21 | 14% | / | 7% | / | / | 0%
c1ccc(-c2ccc(-n3ccnc3)cc2)cc1 | 10µM* | ? | -8% | ? | 1 | 4%
